Source: PubChem BioAssay (Tox21)
Several values for one entry are separate records, joined by “and”; a condition that tells them apart may be missing. Equal entries are not always repeated. Records with an inconclusive call do not appear. Entries that show only a call come without a potency. Activity calls are given as the source filed them. Calls follow the shape of the dose curve; as a rule, active = well fitted inhibition curve with a large enough effect in the repeat runs; inconclusive = weak or mixed curves, or effect the other way; inactive = no such curve, though single readings can be large or run the other way.

molecular target: Nuclear receptor ROR-gamma (Homo sapiens) (UniProt P51449); assay: qHTS assay to identify small molecule antagonists of the retinoid-related orphan receptor gamma (ROR-gamma) signaling pathway (AID 1159521; also: nearly all actives have a fitted effect of over 50% in size; as to activity change, negative = inhibition: top concentration of the series differs between compounds); conditions: Tet-on RORgamma CHO cells, RORE-luciferase, 16 h; series mostly up to 92.4 µM
Source text: U.S. Tox21 Program National Center for Advancing Translational Sciences [NCATS] NIH Chemical Genomics Center [NCGC] U.S. Environmental Protection Agency [EPA] National Institutes of Environmental Health Sciences [NIEHS] National Toxicology Program [NTP] U.S. Food and Drug Administration [FDA] Tox21 Assay Overview: Nuclear steroid hormone receptors are involved in many biological processes including inflammatory responses, cell proliferation, and apoptosis. Environmental factors or compounds disrupting these nuclear receptor pathways and gene expression may promote susceptibility to immunotoxicants and autoimmune diseases. One important group of these expression factors are the retinoid-related orphan receptors. To assess compounds that may interfere with the retinoid-related orphan receptor gamma (ROR-gamma) transcription factor, a cell-based luciferase assay was used. The CHO cell-based assay utilizes a TET-inducible ROR expression factor and ROR response element-LUC reporter gene. Reporter gene activity was induced using Doxycycline Hyclate and measured after 16 hr incubation. Tet-on ROR gamma CHO cells were used to screen against the Tox21 10K compound library for ROR gamma antagonists by quantification of decreased reporter gene activity in terms of decreased luminescence.
Tox21 Assay Protocol Summary: Tet-on ROR gamma CHO cells were dispensed at 1,000 cells in 4 uL of culture medium per well into white wall/solid bottom 1536-well plates using a Multidrop Combi (Thermo Scientific, Waltham, MA) dispenser. Following incubation at 37 C and 5% CO2 for 4 hr, 23 nL of compounds dissolved in DMSO, positive controls or DMSO only were transferred by a Pintool station (Kalypsys, San Diego, CA) and after 2 hr incubation at 37 C, one ul of 1 uM (final concentration) of Doxycycline Hyclate was added to all the wells by using a Flying Reagent Dispenser (FRD) (Aurora Discovery, San Diego, CA). After 16 hr incubation at 37 C and 5% CO2, 5 uL of ONE-Glo reagent (Promega Corporation, Madison, WI) was added to each assay plate using FRD. After 30 min incubation at room temperature, luminescence was quantified on a ViewLux plate reader (Perkin Elmer, Waltham, MA).
Potency is read from the fitted curve at half-maximal effect.

**Q.** For `C[C@]12C/C(=C/O)C(=O)C[C@@H]1CC[C@@H]1[C@@H]2CC[C@@]2(C)[C@H]1CC[C@]2(C)O`, which Potency is on record?
**A.** The Potency was 30.9 µM (active) and 29.8 µM (active).

**Q.** `CC(=O)[O][Sn]([c]1ccccc1)([c]1ccccc1)[c]1ccccc1` was tested. Which Potency did it give?
**A.** Its Potency is 24.3 nM (active).

**Q.** Which Potency does the source give for `CCC[CH2][Sn]([CH2]CCC)([CH2]CCC)[CH2]CCC` here?
**A.** Its Potency is 6110 nM (active).

**Q.** For `O=Cc1ccccc1`, which Potency is on record?
**A.** The Potency was “inactive”.

**Q.** With `O=S1OCC2C(CO1)C1(Cl)C(Cl)=C(Cl)C2(Cl)C1(Cl)Cl` (stereo not given) as the compound, how does the Potency read?
**A.** Its Potency is 43.3 µM (active) and 61.1 µM (active).

**Q.** How did the Potency turn out when `CC[C@]1(O)CC[C@H]2[C@@H]3CCC4=CCCC[C@@H]4[C@H]3CC[C@@]21C` was run?
**A.** The Potency was “inactive”.

**Q.** With `Nc1ccc(Cl)cc1C(=O)c1ccccc1F` as the compound, how does the Potency read?
**A.** The Potency was “inactive”.

**Q.** `CCCCc1ccccc1` was tested. Which Potency did it give?
**A.** The Potency was “inactive”.

**Q.** Which Potency does the source give for `COc1ccc2[nH]cc(CCN(C(C)C)C(C)C)c2c1` here?
**A.** The Potency was “inactive”.

**Q.** How did the Potency turn out when `N#CCCl` was run?
**A.** The Potency was “inactive”.

**Q.** With `Clc1cc(Cl)c(-c2cc(Cl)c(Cl)cc2Cl)cc1Cl` as the compound, how does the Potency read?
**A.** The Potency was “inactive”.

**Q.** `Nc1c(Cl)c(Cl)c(Cl)c(Cl)c1Cl` was tested. Which Potency did it give?
**A.** Its Potency is “inactive”.

**Q.** With `CCC(C)Nc1c([N+](=O)[O-])cc(C(C)(C)C)cc1[N+](=O)[O-]` (stereo not given) as the compound, how does the Potency read?
**A.** The Potency was “inactive”.

**Q.** For `Brc1cccc(-c2ccccc2)c1`, which Potency is on record?
**A.** Its Potency is “inactive”.

**Q.** How did the Potency turn out when `BrCC(Br)(Br)Br` was run?
**A.** Its Potency is “inactive”.

**Q.** For `Clc1c(Cl)c(Cl)c(Cl)c(Cl)c1Cl`, which activity change, negative = inhibition is on record?
**A.** The activity change, negative = inhibition was 5.22% [at 8.39 µM] (inactive).

**Q.** How did the Potency turn out when `c1ccc(Nc2ccc(Nc3ccccc3)cc2)cc1` was run?
**A.** The Potency was “inactive”.

**Q.** How did the Potency turn out when `N#Cc1sc2c(=O)c3ccccc3c(=O)c=2sc1C#N` was run?
**A.** Its Potency is 13700 nM (active).

**Q.** `Nc1ccc(N=Nc2ccccc2)cc1` was tested. Which Potency did it give?
**A.** Its Potency is “inactive”.

**Q.** How did the Potency turn out when `CCOP(=S)(NC(C)C)Oc1ccccc1C(=O)OC(C)C` (stereo not given) was run?
**A.** The Potency was 21700 nM (active).

**Q.** For `Cc1ccc([N+](=O)[O-])[c]2c1[O][Hg]2`, which Potency is on record?
**A.** Its Potency is 376 nM (active).

**Q.** How did the Potency turn out when `CO/N=C(/C1=NOCCO1)c1ccccc1Oc1ncnc(Oc2ccccc2Cl)c1F` was run?
**A.** Its Potency is 968 nM (active).

**Q.** With `CCOP(=S)(OCC)SC(CCl)N1C(=O)c2ccccc2C1=O` (stereo not given) as the compound, how does the Potency read?
**A.** The Potency was “inactive”.

**Q.** Which Potency does the source give for `CO/N=C(\C(=O)OC)c1ccccc1CO/N=C(\C)c1cccc(C(F)(F)F)c1` here?
**A.** Its Potency is 770 nM (active).

**Q.** Which Potency does the source give for `CCCCC/C=C\C/C=C\C/C=C\C/C=C\CCCC(=O)NCC(=O)O` here?
**A.** The Potency was “inactive”.

**Q.** `Clc1ccc(C(c2ccc(Cl)cc2)C(Cl)Cl)cc1` was tested. Which Potency did it give?
**A.** The Potency was 55.4 µM (active) and 54.5 µM (active).

**Q.** For `COC(=O)N(OC)c1ccccc1COc1ccn(-c2ccc(Cl)cc2)n1`, which Potency is on record?
**A.** Its Potency is 273 nM (active).

**Q.** With `[Cl][Hg][c]1ccccc1` as the compound, how does the Potency read?
**A.** The Potency was 611 nM (active).

**Q.** For `O=C1C2(Cl)C3(Cl)C4(Cl)C(Cl)(Cl)C5(Cl)C3(Cl)C1(Cl)C5(Cl)C24Cl` (stereo not given), which Potency is on record?
**A.** Its Potency is 12 µM (active) and 29.3 µM (active).

**Q.** Which Potency does the source give for `CNC(=O)O/N=C(\C)C(C)S(C)(=O)=O` (stereo not given) here?
**A.** The Potency was “inactive”.

**Q.** Which Potency does the source give for `CC(C)Br` here?
**A.** Its Potency is “inactive”.

**Q.** `NC1CCC(CC2CCC(N)CC2)CC1` (stereo not given) was tested. Which Potency did it give?
**A.** The Potency was “inactive”.

**Q.** `CCC[CH2][Sn]([CH2]CCC)([O]C(C)=O)[O]C(C)=O` was tested. Which Potency did it give?
**A.** The Potency was 69.2 nM (active).

**Q.** Which Potency does the source give for `Cc1ccc(C)c2ccccc12` here?
**A.** Its Potency is “inactive”.

**Q.** How did the Potency turn out when `CSSC` was run?
**A.** The Potency was “inactive”.

**Q.** How did the Potency turn out when `O=C(O)[C@H](O)[C@@H](O)C(=O)O` was run?
**A.** Its Potency is “inactive”.

**Q.** For `CCC(C)c1cccc(C(C)CC)c1O` (stereo not given), which Potency is on record?
**A.** Its Potency is “inactive”.

**Q.** For `Fc1ccc(C(OCCN2CCN(CCCc3ccccc3)CC2)c2ccc(F)cc2)cc1`, which Potency is on record?
**A.** The Potency was 13300 nM (active).

**Q.** How did the Potency turn out when `CC(C)=CC1C(C(=O)OC(C#N)c2cccc(Oc3ccccc3)c2)C1(C)C` (stereo not given) was run?
**A.** Its Potency is “inactive”.

**Q.** For `CCC1(CC)C(=O)N=C(O)NC1=O`, which Potency is on record?
**A.** The Potency was “inactive”.
